Bioassay records (PubChem BioAssay)
MITF inh: MITF inhibitors, primary screen, biochemical, AlphaScreen, human. Microphthalmia-associated transcription factor (Homo sapiens), O75030. AlphaScreen MITF homodimerization, bead proximity signal. 0.91% of 650,000 active. inhibition, % at 2.6 µM; in the data active = inhibition above about 50%
FBW7 activator: FBW7 E3 ligase activators, primary screen, biochemical, AlphaScreen, human; F-box/WD repeat-containing protein 7 (Homo sapiens), Q969H0; AlphaScreen FBW7–phospho-cyclin E peptide binding, activator screen; normalized activity (activation), % at 26.1 µM; 0.13% of 650,000 active; in the data active = normalized activity above about 1.9%;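 note: purified mutant Fbw7 with reduced substrate affinity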
TEAD-YAP block: TEAD-YAP interaction inhibition, primary screen, TEAD-YAP interaction inhibitor project, luminescence, HEK-TIYL cells. TEAD-Gal4/YAP UAS-luciferase luminescence. inhibition, % at 9.12 µM. 1.4% of 640,000 active. AID 1259422, 2018; in the data active = inhibition above about 32%
GPR151 ag: activators of human GPR151, primary screen, cell-based, PathHunter beta-arrestin, luminescence; 1% of 650,000 active; G-protein coupled receptor 151 (Homo sapiens), Q8TDV0; AID 1508602, 2020; activation, % at 11.2 µM; PathHunter beta-arrestin GPR151 cells; in the data active = activation above about 4.9%
Target sequence (Q8TDV0 whole entry, looked up): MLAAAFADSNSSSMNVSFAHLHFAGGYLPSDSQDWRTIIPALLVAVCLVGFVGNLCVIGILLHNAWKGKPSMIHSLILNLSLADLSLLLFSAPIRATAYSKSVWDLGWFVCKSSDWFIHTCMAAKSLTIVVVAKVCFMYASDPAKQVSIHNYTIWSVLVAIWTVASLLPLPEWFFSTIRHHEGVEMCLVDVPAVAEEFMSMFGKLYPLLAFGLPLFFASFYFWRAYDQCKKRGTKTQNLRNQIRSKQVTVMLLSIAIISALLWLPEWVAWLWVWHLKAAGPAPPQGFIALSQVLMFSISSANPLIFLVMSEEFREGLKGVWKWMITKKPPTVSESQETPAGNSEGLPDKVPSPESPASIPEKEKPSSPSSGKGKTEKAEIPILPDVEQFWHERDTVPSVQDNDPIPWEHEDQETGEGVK
Of the large screens only hits and unclear results are named; the others gave an inactive call. Hits are enriched below; roughly 3.4% of the tested compounds scored in any of these assays.

COc1cccc(/C=N/NC(=O)c2cccc(Cn3nc(C)cc3C)c2)c1O	MITF inh 56.7
COc1cc([N+](=O)[O-])ccc1NC(=S)NCc1ccco1	none
CC1=Nc2cc(C(=O)NCCN(C)C)ccc2Sc2ccc(Cl)cc21	TEAD-YAP block 56
O=C(N/N=C/c1ccccc1O)c1n[nH]c2c1CCC2	TEAD-YAP block 33
CCOc1cccc(/C=N\NC(=O)c2ccc(Br)cc2)c1O	none
Cc1ccc(/C=C2\CS/C(=C\c3ccc(C)o3)C2=O)o1	MITF inh 67
CN(CCc1ccccn1)Cc1ccc(C(=O)NCc2ccccc2Cl)c(=O)[nH]1	none
CN1CCN(c2ccc(-c3nc(NCc4cccc(C(F)(F)F)c4)c4ncn(C5CCCCC5)c4n3)cc2)CC1	none
O=S(=O)(NCc1ccncc1)c1ccc(Cl)c(Cl)c1	TEAD-YAP block 36
Cc1c(C(=O)C(=O)N2CCC(C)CC2)c2ccccc2n1C	none
COc1cc(Nc2nc(Nc3ccc(C(F)(F)F)cc3)nc3c2ncn3Cc2ccc(C(F)(F)F)cc2)cc(OC)c1OC	none
CCOc1cc(C(=O)Nc2ccccc2C(N)=O)cc(OCC)c1OCC	TEAD-YAP block 37
COc1ccc(S(=O)(=O)N2CCCc3ccccc32)cc1	TEAD-YAP block 58
O=C(O)c1cccc(NC(=S)N/N=C/c2cc([N+](=O)[O-])ccc2O)c1	TEAD-YAP block 40
Cc1ccccc1C(=O)Nc1ccc(-c2nc3ccc(NC(=O)c4ccccc4C)cc3[nH]2)cc1	TEAD-YAP block 76.1
CC(=O)N(C1=C(N2CCN(C)CC2)C(=O)c2ccccc2C1=O)c1cccc(F)c1	TEAD-YAP block 88.3
Cc1cccc(NC(=O)CSc2nc(=O)n(CCN(C)C)c3c2CCCC3)c1	none
Cc1ccc(-c2nc(-c3ccccn3)no2)cc1[N+](=O)[O-]	TEAD-YAP block 55
CC(Sc1nccn1C)C(=O)NC(c1ccccc1)c1ccccc1 (centres undefined)	none
COc1ccc(NS(=O)(=O)c2cc(NC(=O)CNC(C)=O)ccc2N2CCCC2)cc1	TEAD-YAP block 39.0
CCCN1C(=O)c2ccc(C(=O)Nc3ccc(C(=O)O)cc3)cc2C1=O	TEAD-YAP block 53
Nc1c(N2CCCC2)cc(O)c2c1C(=O)c1ccccc1C2=O	MITF inh 77
COc1ccc(NC(=O)c2cc3cccc(OC)c3oc2=O)cc1	none
Cc1cc(/C=C2/C(=N)N3C=CSC3=NC2=O)c(C)n1-c1ccccc1Cl	TEAD-YAP block 92
CC(C)n1cnc2c(Nc3ccc4c(c3)OCO4)nc(Nc3nccc4ccccc34)nc21	TEAD-YAP block 36
O=C(NCc1cccnc1)/C(=C/c1ccc(-c2ccc(Cl)cc2)o1)S(=O)(=O)c1ccccc1	TEAD-YAP block 56.2
Cc1cc(C(=O)N2CCC(n3c(CC4CCCC4)nc4cccnc43)CC2)c(=O)[nH]c1C	none
Nc1ccc(-c2cnn3c(NCc4ccc5c(c4)OCO5)ccnc23)cc1	FBW7 activator 2.5
CCc1ccc(C(=O)COC(=O)c2ccccc2[N+](=O)[O-])cc1	TEAD-YAP block 54.7
CCCNC(=O)c1ccc(CN(c2ccccc2)S(C)(=O)=O)cc1	none
CCCNC(=O)c1ccc(-c2c(C)nn(C)c2C)s1	none
COc1cccc(/C=N/Nc2ccc(S(=O)(=O)O)cc2)c1O	none
COc1ccccc1NC(=O)c1ccc(NC(=O)Cn2ccsc2=N)cc1	none
O=C(NCCCO)c1ccc2nc(-c3ccco3)c(-c3ccco3)nc2c1	MITF inh 83
Cc1ccc2c(c1C)N[C@@H](c1ccc(C(=O)O)cc1)[C@H]1CC=C[C@@H]21	MITF inh 71
CC1CCN(Cc2ccc(-c3nnn(CC(=O)Nc4ccccc4F)n3)cc2)CC1	none
O=C(N/C(=C/c1ccccc1O)C(=O)N1CCCCC1)c1ccccc1	TEAD-YAP block 74
CCC(C)(C)C(=O)Nc1nnc(CC(C)C)s1	none
COc1ccc(NC(=O)CSc2nc3ccccc3o2)cc1	none
CCOc1ccccc1N1CCN(C(=O)c2cc(-c3ccccc3)nc3ccccc23)CC1	TEAD-YAP block 45.4
Oc1ccc(Br)c2ccc(/C=C/c3ccccc3)nc12	none
COc1ccc(CN2CCSCC2)cc1OCc1ccccc1	none
Cc1ccccc1-n1nc2c(c1NC(=O)c1cc([N+](=O)[O-])ccc1Cl)CSC2	TEAD-YAP block 74
COc1ccc(S(=O)(=O)c2cn(C)c3cc(N4CCCC(C)C4)c(F)cc3c2=O)cc1 (centres undefined)	none
COc1cc(C)ccc1OCCCN1CCCCCC1	none
CCOc1ccc2ccccc2c1/C=C1/SC(=O)N(CC(=O)OC)C1=O	TEAD-YAP block 42
C=CCn1c(=O)c2c(nc3n(-c4ccccc4C)c(C)c(C)n23)n(C)c1=O	none
COC(=O)c1ccccc1-c1ccc(/C=C2/SC(=Nc3ccccc3Cl)NC2=O)o1	none
CC(C)C[C@@H]1NC(=O)[C@H]2CN(Cc3cnn(-c4ccccc4F)c3)CCN2C1=O	none
CCOC(=O)CS(=O)(=O)c1ccc(C(=O)N2CCN(c3cccc(C)c3C)CC2)cc1[N+](=O)[O-]	TEAD-YAP block 34
O=C(Nc1ccc2c(c1)OCCO2)c1ccccc1Br	TEAD-YAP block 37
CCOc1cc(C(=O)N2CCCC2)cc(Cl)c1OC	none
Cc1ncc(CO)c(/C=N/NC(=O)CCCOc2ccc(Cl)cc2Cl)c1O	TEAD-YAP block 55
COc1cccc(NS(=O)(=O)c2ccc3c(c2)OCC(=O)N3)c1	none
COc1cc(Nc2cc(C)nc(N3CCN(c4ccccn4)CC3)n2)cc(OC)c1OC	TEAD-YAP block 53
COc1ccc2oc(C)c(C(=O)c3oc4ccccc4c3N)c2c1	TEAD-YAP block 34
N#Cc1c(NC(=O)c2cc(Cl)ccc2[N+](=O)[O-])sc2c1CCC2	TEAD-YAP block 37.4
COC(=O)C1C(=O)C2=C(CC1C)NC(=O)CC2c1cc(OC)c(O)c([N+](=O)[O-])c1 (centres undefined)	none
O=C1CC(c2cccc(Cl)c2)Cc2nc(N3CCOCC3)ncc21 (centres undefined)	none
CC(=O)NC(c1ccc(C(C)C)cc1)c1cc(Cl)c2cccnc2c1O (centres undefined)	TEAD-YAP block 38
C=CCN1/C(=C/c2cccc[n+]2C)Sc2ccccc21	TEAD-YAP block 77
Oc1c(C(Nc2cccc(C(F)(F)F)c2)c2ccccn2)ccc2cccnc12 (centres undefined)	MITF inh 51
Cc1cnc(-c2ccc3[nH]ccc3c2)nc1N	none
CN1CCCN(C(=O)C2CC23CCN(Cc2nc(-c4ccccc4)cs2)CC3)CC1 (centres undefined)	none
NC(=O)NC(CC(=O)O)c1ccccc1Cl (centres undefined)	none
